Results reported in PubChem BioAssay (NCI).
The panel holds about 83,000 compounds, 20% with a hit somewhere; the sample as a whole holds those more often.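 Plates (96-well) were seeded with cells, treated with compound at one concentration, and incubated for 48 hours before percent growth was determined.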 Values without a mark were called inactive. Active and inactive are the calls of the source. The calls were made as follows: active = growth percent below 10; inactive = the rest.

Experiments:
Assay in all cases: NCI-60 one-dose screen, 48 h (100 = growth as untreated, 0 = no growth, -100 = all killed)
Conditions in all cases: 10 µM unless noted
T-47D breast = test system: T-47D breast
BT-549 breast = test system: BT-549 breast
MDA-MB-435 melanoma = test system: MDA-MB-435 melanoma
SW-620 colon = test system: SW-620 colon
MCF7 breast = test system: MCF7 breast
HCT-116 colon = test system: HCT-116 colon
HCC-2998 colon = test system: HCC-2998 colon
KM12 colon = test system: KM12 colon

## CCN(CC)P(=O)(N(CC)CC)N(CCCSC/C=C(\C)CC/C=C(\C)CCC=C(C)C)CCCN1CCN(C)CC1
T-47D breast
  growth: 88.9%
BT-549 breast
  growth: 102%
MDA-MB-435 melanoma
  growth: 100%
SW-620 colon
  growth: 101%
MCF7 breast
  growth: 97.6%
HCT-116 colon
  growth: 97.1%
HCC-2998 colon
  growth: 104%
KM12 colon
  growth: 108%

## O=C1c2ccccc2C(=O)c2c1oc1oc3c(c(=O)c21)c(=O)n(-c1ccccc1)c1ccccc31
T-47D breast
  growth: 4.47% (active)
BT-549 breast
  growth: 12.3%
MDA-MB-435 melanoma
  growth: 87.8%
SW-620 colon
  growth: 18.6%
MCF7 breast
  growth: 51.6%
HCT-116 colon
  growth: 41.7%
HCC-2998 colon
  growth: 42.9%
KM12 colon
  growth: 18.9%

## Cc1cc2c(C(C)C)c(O)c(O)c(C=NCCCCCCC(=O)O)c2c(O)c1-c1c(C)cc2c(C(C)C)c(O)c(O)c(C=NCCCCCCC(=O)O)c2c1O
T-47D breast
  growth: 26.9%
BT-549 breast
  growth: 37.8%
MDA-MB-435 melanoma
  growth: 27.2%
SW-620 colon
  growth: 27.2%
MCF7 breast
  growth: 11.7%
HCT-116 colon
  growth: 17.6%
HCC-2998 colon
  growth: 33.5%
KM12 colon
  growth: 15.7%

## CC/C=C\C[C@H]1C/C=C2/C(=O)C(Cl)=C[C@@H]2C/C=C\CCCC(=O)O1
T-47D breast
  growth: -16.1% (active)
BT-549 breast
  growth: -75% (active)
MDA-MB-435 melanoma
  growth: -74.8% (active)
SW-620 colon
  growth: -74.8% (active)
MCF7 breast
  growth: -40.4% (active)
HCT-116 colon
  growth: -81% (active)
HCC-2998 colon
  growth: -80.2% (active)
KM12 colon
  growth: -74.3% (active)

## O=C1NC(Cc2c[nH]c3ccccc23)C(=O)N1Cc1ccc(Cl)cc1 (stereo unspecified)
T-47D breast
  growth: 94.3%
BT-549 breast
  growth: 96.3%
MDA-MB-435 melanoma
  growth: 92.2%
SW-620 colon
  growth: 98.4%
MCF7 breast
  growth: 98%
HCT-116 colon
  growth: 93.4%
HCC-2998 colon
  growth: 131%
KM12 colon
  growth: 99.3%

## CCN(CC)c1cc(/C=C/c2ccc(OC)c(OC)c2)nc2cc(F)c(F)cc12
T-47D breast
  growth: 40.2%
BT-549 breast
  growth: 24.5%
MDA-MB-435 melanoma
  growth: 100%
SW-620 colon
  growth: 104%
MCF7 breast
  growth: 65.3%
HCT-116 colon
  growth: 24.3%
HCC-2998 colon
  growth: 116%
KM12 colon
  growth: 103%

## COC(=O)CCCCN=Cc1c(O)c(O)c(C(C)C)c2cc(C)c(-c3c(C)cc4c(C(C)C)c(O)c(O)c(C=NCCCCC(=O)OC)c4c3O)c(O)c12
T-47D breast
  growth: 24.9%
BT-549 breast
  growth: 28.2%
MDA-MB-435 melanoma
  growth: 25.7%
SW-620 colon
  growth: 17%
MCF7 breast
  growth: 9.71% (active)
HCT-116 colon
  growth: 14.9%
HCC-2998 colon
  growth: 29.7%
KM12 colon
  growth: 16.1%

## CS(=O)(=O)N(c1cc(-c2ccc3ncnc(Nc4cccc(Cl)c4)c3c2)cnc1Cl)S(C)(=O)=O
T-47D breast
  growth: -2.25% (active)
BT-549 breast
  growth: -8.61% (active)
MDA-MB-435 melanoma
  growth: 15.9%
SW-620 colon
  growth: 20.4%
MCF7 breast
  growth: 4.87% (active)
HCT-116 colon
  growth: 12.1%
HCC-2998 colon
  growth: 23.9%
KM12 colon
  growth: 21.3%

## O=C(Nc1ccc(F)c(Cl)c1)c1n[nH]c(=O)c2ccccc12
T-47D breast
  growth: 81.1%
BT-549 breast
  growth: 132%
MDA-MB-435 melanoma
  growth: 93.2%
SW-620 colon
  growth: 107%
MCF7 breast
  growth: 60.6%
HCT-116 colon
  growth: 101%
HCC-2998 colon
  growth: 103%
KM12 colon
  growth: 92.4%

## Cc1cc(C(=O)CSc2nc3ccccc3c(=O)[nH]2)c(C)n1C
T-47D breast
  growth: 79.9%
BT-549 breast
  growth: 89.8%
MDA-MB-435 melanoma
  growth: 101%
SW-620 colon
  growth: 102%
MCF7 breast
  growth: 95.1%
HCT-116 colon
  growth: 106%
HCC-2998 colon
  growth: 72.9%
KM12 colon
  growth: 96.7%

## COC1=CC(c2ccc[nH]2)=N/C1=C\c1[nH]c(C)c(C(=O)CCCCC(=O)Nc2ccccc2)c1C
T-47D breast
  growth: 63.9%
BT-549 breast
  growth: 13.9%
MDA-MB-435 melanoma
  growth: 17%
SW-620 colon
  growth: -87.8% (active)
MCF7 breast
  growth: -85.7% (active)
HCT-116 colon
  growth: -100% (active)
HCC-2998 colon
  growth: 55.6%
KM12 colon
  growth: -3.11% (active)

## Nc1c(C(=O)Nc2cccc(C(F)(F)F)c2)sc2nc3c(cc12)CCCCC3
T-47D breast
  growth: -11.6% (active)
BT-549 breast
  growth: 25.2%
MDA-MB-435 melanoma
  growth: 32.7%
SW-620 colon
  growth: 58.3%
MCF7 breast
  growth: 29.5%
HCT-116 colon
  growth: -7.78% (active)
HCC-2998 colon
  growth: 46.9%
KM12 colon
  growth: 35.7%

## COc1ccc(/C=N/NC(=O)Cn2c(Cc3cccc4ccccc34)nc3ccccc32)cc1
T-47D breast
  growth: 85.8%
BT-549 breast
  growth: 107%
MDA-MB-435 melanoma
  growth: 103%
SW-620 colon
  growth: 109%
MCF7 breast
  growth: 92.4%
HCT-116 colon
  growth: 100%
HCC-2998 colon
  growth: 107%
KM12 colon
  growth: 98%

## COc1ccc(-c2nc3sccn3c2-c2ccnc(NCCCNS(=O)(=O)c3ccc(F)cc3)n2)cc1
T-47D breast
  growth: -12.7% (active)
BT-549 breast
  growth: 10%
MDA-MB-435 melanoma
  growth: 14.1%
SW-620 colon
  growth: 23.2%
MCF7 breast
  growth: 11.6%
HCT-116 colon
  growth: 8.56% (active)
HCC-2998 colon
  growth: 52%
KM12 colon
  growth: 9.82% (active)

## CCC(C)NCC(=O)O (stereo unspecified)
T-47D breast
  growth: 86.3%
BT-549 breast
  growth: 110%
MDA-MB-435 melanoma
  growth: 101%
SW-620 colon
  growth: 105%
MCF7 breast
  growth: 103%
HCT-116 colon
  growth: 99.9%
HCC-2998 colon
  growth: 101%
KM12 colon
  growth: 105%

## NC(=O)c1c(NC(=O)c2ccc(OCC3CCCO3)cc2)sc2c1CCCC2 (stereo unspecified)
T-47D breast
  growth: 80.5%
BT-549 breast
  growth: 101%
MDA-MB-435 melanoma
  growth: 95.8%
SW-620 colon
  growth: 110%
MCF7 breast
  growth: 101%
HCT-116 colon
  growth: 90%
HCC-2998 colon
  growth: 113%
KM12 colon
  growth: 66.9%

## COc1ccc(NC(=O)c2cc3ccccc3nc2Nc2cc(OC)c(OC)c(OC)c2)cc1
T-47D breast
  growth: 27.1%
BT-549 breast
  growth: 52.8%
MDA-MB-435 melanoma
  growth: 63.9%
SW-620 colon
  growth: 75.1%
MCF7 breast
  growth: 39.4%
HCT-116 colon
  growth: 48.2%
HCC-2998 colon
  growth: 89%
KM12 colon
  growth: 37.9%

## Nc1nn2cc(-c3ccc(Cl)s3)nc2c2ccccc12
T-47D breast
  growth: 55.8%
BT-549 breast
  growth: 105%
MDA-MB-435 melanoma
  growth: 93.4%
SW-620 colon
  growth: 98.6%
MCF7 breast
  growth: 44.3%
HCT-116 colon
  growth: 77.6%
HCC-2998 colon
  growth: 92.4%
KM12 colon
  growth: 79.2%

## O=C(Nc1ccc(I)cc1)c1cc([N+](=O)[O-])ccc1O
T-47D breast
  growth: 29.9%
BT-549 breast
  growth: 34.3%
MDA-MB-435 melanoma
  growth: 38.5%
SW-620 colon
  growth: 35.2%
MCF7 breast
  growth: 18.9%
HCT-116 colon
  growth: 19.3%
HCC-2998 colon
  growth: 16.1%
KM12 colon
  growth: 21%

## CC(=O)N1Cc2ccccc2C(C)Cc2cc(Cl)ccc21 (stereo unspecified)
T-47D breast
  growth: 100%
BT-549 breast
  growth: 115%
MDA-MB-435 melanoma
  growth: 106%
SW-620 colon
  growth: 106%
MCF7 breast
  growth: 102%
HCT-116 colon
  growth: 105%
HCC-2998 colon
  growth: 100%
KM12 colon
  growth: 103%

## COc1cccc(-c2nc3sccn3c2-c2ccnc(NCCNS(=O)(=O)c3ccccc3)n2)c1
T-47D breast
  growth: 9.54% (active)
BT-549 breast
  growth: 58.2%
MDA-MB-435 melanoma
  growth: 29.8%
SW-620 colon
  growth: 106%
MCF7 breast
  growth: 53.3%
HCT-116 colon
  growth: 49.7%
HCC-2998 colon
  growth: 119%
KM12 colon
  growth: 53.4%

## COc1cc(/C=C2\C=C(c3ccc(F)cc3)N(Cc3ccccc3)C2=O)cc(OC)c1OC
T-47D breast
  growth: 49.1%
BT-549 breast
  growth: 77.3%
MDA-MB-435 melanoma
  growth: 75.2%
SW-620 colon
  growth: 77.4%
MCF7 breast
  growth: 50.8%
HCT-116 colon
  growth: 42.2%
HCC-2998 colon
  growth: 103%
KM12 colon
  growth: 63.1%

## O=C1CCC(=O)N1Cc1ccccc1
T-47D breast
  growth: 113%
BT-549 breast
  growth: 111%
MDA-MB-435 melanoma
  growth: 99.4%
SW-620 colon
  growth: 100%
MCF7 breast
  growth: 91.5%
HCT-116 colon
  growth: 98.6%
HCC-2998 colon
  growth: 101%
KM12 colon
  growth: 96.4%

## O=C(Nc1ccc(F)cc1)c1cc([N+](=O)[O-])ccc1O
T-47D breast
  growth: 56%
BT-549 breast
  growth: 81.5%
MDA-MB-435 melanoma
  growth: 72.2%
SW-620 colon
  growth: 76.5%
MCF7 breast
  growth: 61.5%
HCT-116 colon
  growth: 66.8%
HCC-2998 colon
  growth: 63.9%
KM12 colon
  growth: 51.6%

## Cc1ccc2c(c1)ncn2-c1ncnc2c1CC(C)c1ccccc1N2C (stereo unspecified)
T-47D breast
  growth: 24.4%
BT-549 breast
  growth: -6.44% (active)
MDA-MB-435 melanoma
  growth: 11.8%
SW-620 colon
  growth: 22.9%
MCF7 breast
  growth: 12.9%
HCT-116 colon
  growth: 10.1%
HCC-2998 colon
  growth: 26.8%
KM12 colon
  growth: 10.5%

## CN(C)c1ccc(/C=C\N=Nc2ccc(Br)cc2)cc1
T-47D breast
  growth: 37.1%
BT-549 breast
  growth: 69.1%
MDA-MB-435 melanoma
  growth: 41.7%
SW-620 colon
  growth: 29.5%
MCF7 breast
  growth: 36.8%
HCT-116 colon
  growth: 50.6%
HCC-2998 colon
  growth: 83%
KM12 colon
  growth: 29.6%

## COc1cccc(/C=C/c2c(C(=O)O)cccc2[N+](=O)[O-])c1OC
T-47D breast
  growth: 91.2%
BT-549 breast
  growth: 107%
MDA-MB-435 melanoma
  growth: 101%
SW-620 colon
  growth: 99.7%
MCF7 breast
  growth: 95.8%
HCT-116 colon
  growth: 97.9%
HCC-2998 colon
  growth: 104%
KM12 colon
  growth: 96.8%
